Assay in all cases: qHTS profiling for inhibitors of Plasmodium falciparum proliferation (AID 504749); further: nearly all actives have a fitted effect of over 60% in size
What all share (settings): P. falciparum in erythrocytes, SYBR Green DNA, 72 h; series mostly up to 28.7 µM
For orientation: qHTS replaces the single test concentration by a dilution series.

The test system of assay [1] is CP192. A digest of the protocol: (§1)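 P. falciparum-infected erythrocytes (0.3% parasitemia, 2.5% hematocrit) incubated with compound 72 h at 37 C, 5% CO2. Parasite DNA detected by SYBR Green after lysis, overnight at room temperature; normalised to 0.29 uM artemisinin and DMSO.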
Assay [2] relates to CP194. A digest of the protocol: as §1
The subject of assay [3] is CP201. Put shortly: as §1
For assay [4], the system named is CP203. A digest of the protocol: as §1
For assay [5], the system named is CP211. Put shortly: as §1
The test system of assay [6] is CP215. Put shortly:
as §1

For assay [7], the system named is CP237. Put shortly: as §1
Assay [8] deals with CP217. A digest of the protocol: as §1
The subject of assay [9] is CP238. Put shortly:
as §1

The subject of assay [10] is CP247. A digest of the protocol:
as §1

The structures appear in SMILES notation. Records with an inconclusive call do not appear. Activity calls are given as the source filed them. The call rests on the fitted dose curve; in most records, active means well fitted inhibition curve with a large enough effect; inconclusive means small, poorly fitted or top-dose-only effect; inactive means flat fitted curve, though single readings scatter.
Potency means the concentration at half of the fitted maximal effect.

In the case of `CN(Cc1cnc2nc(N)nc(N)c2n1)c1ccc(C(=O)N[C@@H](CCC(=O)O)C(=O)O)cc1`, the Potency result in assay [1], in assay [2], in assay [3], in assay [4], in assay [5] and in [6] was “inactive” in each case. Further, the Potency in assay [7] is 0.1 µM (active).

As to `CS(=O)(=O)Nc1ccc([N+](=O)[O-])cc1Oc1ccccc1`, the Potency entry in assay [1], in assay [2], in assay [3], in assay [4], in assay [5] and in [6] was “inactive” in each case. The Potency entry in assay [8], in assay [7], in [9] and in assay [10] was “inactive” in each case.

In the case of `CN(CCOc1ccc(NS(C)(=O)=O)cc1)CCc1ccc(NS(C)(=O)=O)cc1`, the Potency result in [1], in [2], in [3], in assay [4], in [5] and in [8] was “inactive” in each case. The Potency entry in assay [7], in assay [9] and in assay [10] was “inactive” throughout.

Regarding `Cc1cc(C(C)(C)C)cc(C)c1CC1=NCCN1`, the Potency entry in [2], in [3], in assay [4], in assay [5], in assay [6] and in assay [8] was “inactive” each time. The Potency result in assay [9] and in [10] was “inactive” throughout. Besides, in [7], the Potency was 3.98 µM (active).

In the case of `Cc1ccc(-c2cc(C(F)(F)F)nn2-c2ccc(S(N)(=O)=O)cc2)cc1`, the Potency in [6] was 13.5 µM (active). Moreover, in assay [9], the Potency result is “inactive”.

Take `CS(=O)(=O)CCNCc1ccc(-c2ccc3ncnc(Nc4ccc(OCc5cccc(F)c5)c(Cl)c4)c3c2)o1`: the Potency entry in [1], in assay [2], in assay [3], in [4], in assay [5] and in assay [6] was “inactive” throughout. The Potency entry in [8], in assay [7], in assay [9] and in assay [10] was “inactive” in each case.

On to `CCOC(=O)Nc1ccc(NCc2ccc(F)cc2)nc1N`, for which, in [4], the Potency result was “inactive”. In addition, the Potency is 10 µM (active) in assay [8], 10 µM (active) in assay [7] and 12.6 µM (active) in assay [10].

As to `CNCCCC12CCC(c3ccccc31)c1ccccc12`, the Potency entry in assay [1], in assay [3], in assay [6], in [8], in [9] and in [10] was “inactive” in each case.

On to `COc1ccc2[nH]cc(CCNC(C)=O)c2c1`, for which the Potency result in [1], in assay [2], in assay [3], in [4], in assay [5] and in [8] was “inactive” in each case. The Potency result in assay [7], in [9] and in assay [10] was “inactive” each time.

Regarding `O=C1c2c(O)ccc(O)c2C(=O)c2c(NCCNCCO)ccc(NCCNCCO)c21`, the Potency is 6.42 µM (active) in assay [2]; 6.42 µM (active) in [3]; 6.42 µM (active) in [5]; 6.42 µM (active) in assay [6]; 3.55 µM (active) in assay [8]; 1.26 µM (active) in assay [7]. Further, the Potency in assay [9] and in assay [10] was 3.16 µM (active) in each case.

For `CN(C)C(=N)N=C(N)N`, the Potency result in assay [3], in assay [8], in assay [7], in assay [9] and in assay [10] was “inactive” throughout.

On to `Nc1c2c(nc3ccccc13)CCCC2`, for which the Potency entry in assay [3], in assay [8] and in assay [9] was “inactive” each time.

With `Clc1ccc(C(c2ccccc2Cl)C(Cl)Cl)cc1` (stereo unspecified), the Potency entry in [1], in assay [8], in [7], in assay [9] and in assay [10] was “inactive” throughout.

For the compound `CC(COc1ccccc1)N(CCCl)Cc1ccccc1` (stereo unspecified), the Potency result in [1], in assay [3], in assay [5] and in assay [10] was “inactive” each time. For the same compound, the Potency in assay [7] is 11.2 µM (active).

Take `O=c1[nH]cc(F)c(=O)[nH]1`: the Potency entry in assay [6] was “inactive”. Besides, the Potency in assay [10] is 8.91 µM (active).

As for `CN(C)CCC=C1c2ccccc2C=Cc2ccccc21`, the Potency result in assay [1], in assay [5], in assay [8], in assay [7] and in [10] was “inactive” throughout.

As to `OCCN1CCN(CCCN2c3ccccc3Sc3ccc(C(F)(F)F)cc32)CC1`, the Potency in assay [2] is 10.7 µM (active); in assay [3], 8.49 µM (active); in assay [4], 13.5 µM (active); in assay [5], 7.57 µM (active); in [6], 13.5 µM (active); in [8], 10 µM (active). Also, the figures for the Potency in assay [7], in [9] and in [10] were 12.6 µM (active), 8.91 µM (active) and 11.2 µM (active), respectively.

`CCOC(=O)c1ncn2c1CN(C)C(=O)c1cc(F)ccc1-2`: the Potency entry in assay [1], in assay [2], in assay [3], in assay [4], in assay [5] and in assay [6] was “inactive” in each case. The Potency entry in assay [8], in assay [7], in [9] and in assay [10] was “inactive” each time.

As to `CN(C)CCCN1c2ccccc2CCc2ccc(Cl)cc21`, the Potency result in [3], in [5], in assay [9] and in [10] was “inactive” in each case.

With `CC12CC3CC(C)(C1)CC(N)(C3)C2`, the Potency entry in [1], in assay [2], in assay [3], in assay [4], in [5] and in [6] was “inactive” in each case. Further, the Potency entry in assay [8], in assay [9] and in [10] was “inactive” each time.

As for `O=c1c(O)c(-c2ccc(O)c(O)c2)oc2cc(O)cc(O)c12`, the results for the Potency in [6] and in assay [10] were 13.5 µM (active) and 7.08 µM (active), respectively.

As for `O=C(c1ccc(F)cc1)C1CCN(CCn2c(=O)[nH]c3ccccc3c2=O)CC1`, the Potency entry in [1], in assay [2], in assay [3], in assay [4], in [5] and in [8] was “inactive” in each case. Further, the Potency entry in [7] and in assay [9] was “inactive” throughout.

On to `COc1cc2c(c(OC)c1OC)-c1ccc(OC)c(=O)cc1[C@@H](NC(C)=O)CC2`, for which the Potency entry in assay [1], in [2], in assay [3], in assay [4], in [5] and in assay [8] was “inactive” throughout. Moreover, the Potency result in assay [7], in assay [9] and in assay [10] was “inactive” throughout.

`CCCCc1oc2ccccc2c1C(=O)c1cc(I)c(OCCN(CC)CC)c(I)c1`: the Potency in assay [4] is 15.1 µM (active); in assay [6], 15.1 µM (active); in assay [8] it was 5.62 µM (active); in assay [7], 7.08 µM (active); in assay [9], 7.94 µM (active); in assay [10] it was 8.91 µM (active).

These data come from PubChem BioAssay (NCATS).
